Structures are written as SMILES. About 83,000 compounds went through this panel and 20% of them were active in at least one assay; those are over-represented in the sample as a whole.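 Note: values are percent growth. 100 is the growth of untreated cells, values between 100 and 0 indicate rising inhibition; between -100 and 0 indicates cell death.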 Unmarked numbers belong to inactive results. Active and inactive are the calls of the source. Rule for the calls: active = growth percent below 10; inactive = the rest.

The assay deals with LOX IMVI melanoma. The experiment in a line: NCI-60 one-dose screen, 48 h (100 = growth as untreated, 0 = no growth, -100 = all killed). To be noted: 10 µM unless noted.
Take `COc1cc(Cl)cc(-c2nn(-c3cccc(NC(=O)c4cc(C(F)(F)F)cc(C(F)(F)F)c4)c3)cc2-c2ccncc2)c1`: the growth is 76.1%. Regarding `O=C(Oc1ccccc1)C(Br)C(Br)c1ccccc1` (centres undefined), the growth is 82.2%. For `c1cc[n+](Cc2ccnc3ccccc23)cc1` the value was 90.8%. Regarding `CCCCOP(=O)(OCCCC)C(C(=O)OCC)C(CC(=O)OCC)C(=O)OCC` (centres undefined), the growth is 109%. The same measure for `CCCCCc1c(C)[nH]c(/C=C2\N=C(c3ccc[nH]3)C=C2Oc2ccccc2)c1C`: -90% [100 µM] (active). With `c1ccc(-c2n(Cc3ccc4ccccc4c3)cc[n+]2Cc2ccc3ccccc3c2)cc1`, the growth was -92.5% (active). For `CC[C@@H](c1ccc(O)c(O)c1)[C@@H](CC)c1ccc(O)c(O)c1` the value was 61%.

Regarding `COc1ccc(-c2cnc(SCC(=O)Nc3ccc(-c4nc5ccccc5s4)cc3)n2-c2ccc(OC)cc2)cc1`, the growth is 95.2%. Regarding `O=C(Nc1ccccc1S)c1ccccc1`, the growth was 84.9%.

For `Cc1sc2nc(NCc3ccccc3)[nH]c(=O)c2c1C`, the growth was 53%. Regarding `CCCCCCCCCCNCCSS(=O)(=O)O`, the growth was 20.9%. For `O=C1CSC(c2ccccc2Cl)N1c1nnc(Cn2nnc3ccccc32)o1` (centres undefined) the value was 85.9%. For `O=C(Nc1nc(-c2ccc(Cl)cc2)cs1)c1cc(-c2ccc(Br)cc2)nc2ccc(Cl)cc12` the value was 20.3%.

Turning to `NS(=O)(=O)c1ccc(-n2ncc3c(SCc4ccccc4)ncnc32)cc1`, the growth is 92.8%. For the compound `C[C@]12CC[C@H](O)CC1=CC[C@@H]1[C@@H]2CC[C@]2(C)C(c3cccnc3)=CC[C@@H]12`, the growth was 74.5%. Turning to `Nc1nc2c(c(=O)[nH]1)C1(C(=O)Nc3ccccc31)c1c(nc(N)[nH]c1=O)N2`, the growth is 98.2%.

On to `C=C1CC[C@@H]2[C@](C)(COC(C)=O)[C@H](OC(C)=O)CC[C@@]2(C)[C@@H]1CC(NCc1ccccc1)C1=CCOC1=O` (some centres undefined), for which the growth was 44.6%. For the compound `CCN(CC)c1ccc(/C=C/C(=O)c2cccc(NS(C)(=O)=O)c2)cc1`, the growth is 15%.

Regarding `COc1cc(-c2nnc(-c3nc(-c4cc(OC)c(OC)c(OC)c4)n4ccccc34)o2)ccc1N`, the growth is 56.3%. With `CCSc1nc(Nc2ccc(S(=O)(=O)Nc3ccon3)cc2)c(C#N)c(-c2cccc(Br)c2)n1`, the growth was 94.1%.

As to `Cc1ccc(C2=NNC(c3sc(Cl)nc3Cl)C2)cc1` (centres undefined), the growth was 9.94% (active). For `COc1cc(/C=C\C(C)=N\Nc2ccccc2)ccc1O` the value was 73.1%. The same measure for `CC(=O)Nc1c(Cl)cc2c(c1Cl)Cc1cc([N+](=O)[O-])ccc1-2`: 86.2%; for `CCOC(=O)C(Br)=P(c1ccccc1)(c1ccccc1)c1ccccc1`: 101%; for `Cc1[nH]ccc2cc3nc4ccccc4c3cc12`: 12%. In the case of `COc1ccc(-c2cc(-c3nnc(SCC(=O)Nc4ccc(C(C)=O)cc4)n3-c3ccccc3)c3ccccc3n2)cc1OC`, the growth is 98.1%. For `CC(=O)N1N=C(c2ccc(Nc3nc(NCCO)nc(NCCO)n3)cc2)CC1c1ccc(Cl)cc1` (centres undefined) the value was 93.6%. The same measure for `COc1ccccc1NC(=O)c1sc2nc3c(cc2c1N)C(=O)CCC3`: 79.4%; for `CC1(C)CC2(C)CC(=O)C1C(C(=O)O)C2C(=O)O` (centres undefined): 101%; for `C(=C1c2ccccc2-c2ccccc21)c1ccncc1`: 39.5%. For `COc1cccc(N2CCN(c3cccc(C)n3)CC2)c1` the value was 103%. Consider `Cc1ccc(NC(=O)c2sc3nc4c(cc3c2N)C(=O)CCC4)cc1`, for which the growth is 93.1%. Turning to `Nc1ccc(Oc2c(F)c(F)c(Oc3ccc(N)cc3)c(F)c2F)cc1`, the growth was 86.5%.

For the compound `CN(C)CCC(=O)Nc1ccc(-n2cc(-c3cccc(NC(=S)Nc4cccc(-c5cn(-c6ccc(NC(=O)CCN(C)C)cc6)nn5)c4)c3)nn2)cc1`, the growth is 19.3%.

For the compound `O=C1c2cc3c(cc2-c2c1c1ccc(Cl)cc1c(=O)n2CCCNCCO)OCO3`, the growth is -89.2% (active). Take `O=C(CSc1nnc(-c2cc(-c3ccccc3)nc3ccccc23)o1)c1ccc(Br)cc1`: the growth is 101%. The same measure for `O=c1ncc(-c2ccc(C(F)(F)F)cc2)c(NC2CCCCCC2)[nH]1`: 57.9%; for `CCc1ccc(-c2nc(SCC(=O)NC3CCCCC3)n[nH]2)cc1`: 67.8%. For `COc1ccc(C(=O)/C=C/c2ccc(C)cc2)cc1OC` the value was 48.6%.

These data come from PubChem BioAssay (NCI).
